GLP1R inv ag = qHTS of GLP-1 Receptor Inverse Agonists (Inhibition Mode). actives 1.6% (n = 410,000). HEK293 GLP-1R CRE-luciferase, luminescence, 24 h; GLP-1R form is constitutively active. Potency, µM (series often up to 38.3 µM), usual class: inhibitors. Glucagon-like peptide 1 receptor (Homo sapiens), P43220; further: nearly all actives have a fitted effect of over 55% in size
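GLP-1R inverse agonism mode: basal reporter luminescence in engineered HEK293 cells measured after one day of compound exposure at 37 deg C, with a 12 min room-temperature detection step.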
GLP-1R agonist = qHTS of GLP-1 Receptor Agonists; Potency, µM (doses to about 45.6 µM), usual class: activators; AID 624172, 2012; actives 0.007% (n = 380,000); Glucagon-like peptide 1 receptor (Homo sapiens), P43220; HEK293 GLP-1R CRE-luciferase, luminescence, 4-6 h; cells express a hypersensitive GLP-1R form
PTHR1 agonist = qHTS for PTHR1 Agonists: Primary Screen; Parathyroid hormone/parathyroid hormone-related peptide receptor (Homo sapiens), Q03431; actives 0.075% (n = 410,000); HEK293 GP2 PTHR1 cells, GloSensor cAMP luminescence, 1 h; Potency, µM (doses to about 115 µM), actives largely listed as activators; AID 743266, 2014; further: nearly all actives have a fitted effect of over 55% in size
Target sequence (Q03431 whole entry, looked up): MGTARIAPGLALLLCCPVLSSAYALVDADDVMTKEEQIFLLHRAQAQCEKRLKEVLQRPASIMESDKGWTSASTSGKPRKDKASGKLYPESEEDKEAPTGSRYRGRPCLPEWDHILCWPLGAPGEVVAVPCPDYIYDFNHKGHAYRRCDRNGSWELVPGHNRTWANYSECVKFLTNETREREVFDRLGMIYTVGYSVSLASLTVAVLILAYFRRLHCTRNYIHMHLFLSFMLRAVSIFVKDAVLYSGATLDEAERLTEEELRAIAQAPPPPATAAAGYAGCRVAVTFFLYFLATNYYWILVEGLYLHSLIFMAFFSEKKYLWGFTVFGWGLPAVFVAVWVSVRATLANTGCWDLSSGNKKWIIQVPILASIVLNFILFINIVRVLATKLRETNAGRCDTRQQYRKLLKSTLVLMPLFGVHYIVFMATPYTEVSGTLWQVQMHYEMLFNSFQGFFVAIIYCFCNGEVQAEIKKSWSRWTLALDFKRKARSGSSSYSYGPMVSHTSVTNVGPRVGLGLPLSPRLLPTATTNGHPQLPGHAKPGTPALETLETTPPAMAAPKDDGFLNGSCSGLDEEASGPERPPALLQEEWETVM
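HEK-293-derived GP2 cells expressing PTHR1 and a GloSensor cAMP reporter, 3,000/well, plated overnight, given luciferin plus IBMX (each 0.5 mM as added) for 1 h at 37 °C, then compound for 1 h at 37 °C. Luminescence was read after 15 min at room temperature.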
Pin1 inh = qHTS Assay to Find Inhibitors of Pin1 | actives 0.009% (n = 390,000) | Pin1 FP peptide displacement, HiFluor488, 10 min | Potency, µM (series often up to 115 µM), hits mostly inhibitors; active means well fitted inhibition curve with a large enough effect in the polarisation, with a control signal flat, not every such curve was filed as active; inconclusive means small, poorly fitted or top-dose-only effect, or effect the other way, or a change in a side signal; inactive means no such curve, though single readings can be large or run the other way; the % refers to the polarisation
Target sequence (Q13526 whole entry, looked up): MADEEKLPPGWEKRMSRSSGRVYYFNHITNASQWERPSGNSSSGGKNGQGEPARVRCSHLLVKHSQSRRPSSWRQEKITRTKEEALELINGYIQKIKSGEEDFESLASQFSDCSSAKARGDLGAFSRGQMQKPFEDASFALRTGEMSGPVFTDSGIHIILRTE
HEK293 tox = qHTS of GLP-1 Receptor Inverse Agonists: Cytotox Screen. HEK293 cAMP-luciferase reporter cells, luminescence, 24 h. Potency, µM (highest dose often 38.3 µM), actives largely listed as inhibitors. actives 0.13% (n = 410,000). AID 624418, 2012;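 further: loss of luciferase light is scored as toxicity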
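Compound-treated cells are incubated 24 hr at 37 deg C under 5% CO2 after a 12 hour attachment period, then luciferase detection reagent is added and luminescence is measured following 12 min at room temperature; lowered signal indicates toxicity.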
miR-21 reporter = qHTS Assay for Modulators of miRNAs and/orActivators of miR-21; HeLa miR-21 FLuc reporter, luciferase, 48 h; 340,000 tested, under 10 active; Potency, µM (highest dose often 38.3 µM), hits mostly activators;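 further: miR-21 action dims this reporter so a rising signal means less miR-21 action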
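HeLa cells endogenously expressing miR-21, stably carrying CMV-driven firefly luciferase with a downstream miR-21 binding site, 2000 cells/well. Titrations up to approximately 40 uM, 48 hours; luciferase luminescence read.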
Numbers stand for hits; 0 = inactive; ? = inconclusive; - = no result shown. The list is not random: actives were taken first. Their share in the collection is about 1.7%. Unless noted, the call rests on the fitted dose curve; in most records, active means well fitted curve in the direction sought with a large enough effect; inconclusive means small, poorly fitted or top-dose-only effect, or another doubt; inactive means no such curve, though single readings can be large; an effect the other way counts as inactive or inconclusive.

SMILES | GLP1R inv ag | GLP-1R agonist | PTHR1 agonist | Pin1 inh | HEK293 tox | miR-21 reporter
CCNC(=S)N/N=C/c1cccc(OCc2c(F)cccc2Cl)c1 | 10µM | 0 | 0 | 0 | ? | 0
Cn1c(O)c(N=NC(N)=S)c2ccccc21 | - | 0 | - | - | - | -
O=C(Nc1cccc(Cl)c1)Nc1cc(S(=O)(=O)N2CCCCC2)ccc1Cl | 2.8µM | 0 | 0 | 0 | 0 | ?
O=C1CCN(Cc2nc(-c3ccc(Cl)cc3)no2)CCN1 | 4.5µM | 0 | 0 | 0 | 0 | 0
CCOc1ccc(OCC(=O)NCCS(=O)(=O)N2CCN(c3ccccc3F)CC2)cc1 | 0 | - | 0 | 0 | 0 | 0
Cn1c2cc(S(C)=O)sc2c2cnn(Cc3cccc(O)c3)c(=O)c21 (stereo not given) | - | - | - | 0 | - | -
Cc1cc(N/N=C/c2ccc(Cl)cc2)nc(NCc2ccccc2)n1 | 4.5µM | 0 | 0 | 0 | 0 | 0
CCC(Sc1nnc(-c2ccc(C)c(Cl)c2)n1CC)C(=O)Nc1nccs1 (stereo not given) | 6.3µM | 0 | 0 | ? | 0 | 0
CCN(CC(=O)Nc1cc(S(=O)(=O)N2CCOCC2)ccc1Cl)Cc1ccccc1 | ? | 0 | 0 | 0 | 0 | -
CC(=NNC(N)=S)c1ccc2cc3c(cc2c1)OCO3 | 2.8µM | 0 | 0 | - | ? | -
CCN1CCN(S(=O)(=O)c2ccc(Cl)c(C(=O)Nc3ccccc3N3CCCCC3)c2)CC1 | 10µM | 0 | 0 | 0 | 0 | -
O=C(c1ccc(F)cc1)C(CCCCCC(CN1CCOCC1)C(=O)c1ccc(F)cc1)CN1CCOCC1 (stereo not given) | 10µM | 0 | 0 | 0 | 0 | 0
CCCN(CCC)c1nc(N)nc(C#N)n1 | - | - | - | 0 | - | -
CC1=CC(C)(C)n2c(O)c(N=NC(N)=S)c3cc(C)cc1c32 | 2µM | 0 | 0 | 0 | 2.8µM | 0
CC1CCC(C(O)(C(=O)c2ccccc2)c2ccccc2)C(=O)C1 (stereo not given) | 0 | 0 | 0 | - | 0 | -
COc1ccc(-c2nc(NC(=O)c3[nH]c(C)c(C(C)=O)c3C)sc2C)cc1 | 13µM | 0 | 0 | 0 | 0 | 0
Cc1ccc(-n2ncc(C(=O)NCCCN3CCCCC3)c2C2CCN(C(=O)OC(C)(C)C)CC2)cc1 | ? | - | 0 | 0 | 0 | 0
CC(=O)c1c(C)[nH]c(C(=O)Nc2ccc(C)cn2)c1C | 5.6µM | 0 | 0 | 0 | 0 | ?
COc1ccc(C(=O)C2CCCN(Cc3c(O)cccc3OC)C2)cc1OC (stereo not given) | 0 | 0 | 0 | 0 | 0 | 0
COc1ccc(OC)c(CNC(=O)C2CCN(c3nc4ccccc4nc3C(F)(F)F)CC2)c1 | 0 | - | 0 | 0 | 0 | 0
Cn1c(Cl)cnc1C1CC(=O)c2cc(Cl)ccc2O1 (stereo not given) | 3.5µM | 0 | 0 | 0 | 7.9µM | ?
CNC(=O)C1CCN(c2nc(-c3ccc(Br)cc3)cs2)CC1 | - | - | - | 0 | - | -
CCCN1CNc2c(c(=O)[nH]c(=S)n2CCc2ccc(Cl)cc2Cl)C1 | - | - | - | 0 | - | -
CCOC(=O)/C(=N/Nc1ccc(OC)cc1)N1CCCc2ccccc21 | 4.5µM | 0 | 0 | 0 | 0 | 0
Cc1cc(N/N=C/c2cccc(Cl)c2)nc(NCc2ccccc2)n1 | 11µM | 0 | 0 | 0 | ? | 0
SMILES | GLP1R inv ag | GLP-1R agonist | PTHR1 agonist | Pin1 inh | HEK293 tox | miR-21 reporter
CCCC(CCC)C(N)=O | - | 0 | - | - | - | -
CCCC(=O)Nc1cccc(OCc2cc(=O)n3cccc(C)c3n2)c1 | 0 | - | 0 | 0 | 0 | 0
CCOC(=O)c1sc2nc(CC(=O)OC)nc(N3CCN(c4ccc(OC)cc4)CC3)c2c1C | 4µM | 0 | 0 | 0 | 0 | 0
COc1ccc(O)c(-c2nc3ccccc3c(=O)n2Cc2ccccc2)c1 | - | - | - | 0 | - | -
CSc1cccc(NC(=S)N(CCCN2CCCC2)Cc2cccn2Cc2ccc(Cl)cc2)c1 | 3.5µM | 0 | 0 | 0 | 11µM | 0
COc1cccc(N(C(=O)Cn2nnc(-c3ccc(C)cc3)n2)C(C(=O)NC(C)(C)C)c2c[nH]c3ccccc23)c1 (stereo not given) | ? | 0 | 0 | 0 | 0 | 0
CNC(=S)N/N=C/c1cccc(OCc2ccccc2F)c1 | ? | 0 | 0 | 0 | ? | 0
CSc1cccc(NC(=S)N2CCCN(Cc3cccc(Cl)c3)C2)c1 | 3.5µM | 0 | 0 | 0 | 0 | 0
CC(C)(C)NC(=O)C(c1ccncc1)N(C(=O)Cn1nnc(-c2ccc(F)cc2)n1)c1cccc(F)c1 (stereo not given) | 0 | 0 | 10µM | 0 | 0 | 0
COCc1c(C(=O)NCc2ccccc2CN2CCCC2)oc2ccccc12 | 10µM | 0 | 0 | 0 | 0 | -
CC(C)(C)C(=O)OCOC(=O)C1N2C(=O)CC2S(=O)(=O)C1(C)C (stereo not given) | - | 0 | - | - | - | -
COC(=O)c1[nH]c2ccc(F)cc2c1NS(=O)(=O)c1ccc(F)c(C)c1 | ? | 0 | 0 | 0 | 0 | 0
O=C1CC(c2ccc(Cl)cc2)Oc2ccc(Cl)cc21 (stereo not given) | ? | 0 | 0 | ? | 0 | -
Cc1ccc(O)c(C(CC(=O)NCC2(c3ccccc3)CCCC2)c2ccccc2)c1 (stereo not given) | ? | - | 0 | 0 | ? | ?
S=C(Nc1cccc(Cl)c1)N(CCCN1CCCC1)Cc1cccn1Cc1ccc(Cl)cc1 | ? | 0 | 0 | 0 | ? | 0
CCOC(=O)c1nn(-c2ccc3c(c2)CCN3C(C)=O)cc1O | 11µM | 0 | 0 | 0 | 0 | 0
CCn1c(SCC(=O)Nc2nccs2)nnc1-c1ccc(S(=O)(=O)N2CCCCCC2)cc1 | 0 | 0 | 0 | 0 | 0 | 0
O=C(Oc1cccccc1=O)c1ccccc1 | 10µM | 0 | 0 | 0 | ? | 0
O=C(CSc1nnc(CNC(=O)C23CC4CC(CC(C4)C2)C3)n1-c1ccc(F)cc1)Nc1ccc(F)cc1 | ? | 0 | 0 | 0 | 0 | 0
COc1cccc(O)c1CN1CCCC(C(=O)c2cccc(C(F)(F)F)c2)C1 (stereo not given) | 13µM | 0 | 0 | 0 | ? | 0
COC(=O)c1[nH]c2ccc(C)cc2c1NS(=O)(=O)c1ccc(F)c(C)c1 | 10µM | 0 | 0 | 0 | 0 | 0
CC(=O)c1c(C)[nH]c(C(=O)Nc2ccc(C)c(S(=O)(=O)Nc3ccc(C)cc3C)c2)c1C | 2.5µM | 0 | 0 | 0 | ? | 0
